For test [1], the target named is T1, Ephrin type-A receptor 3 (Homo sapiens) (UniProt P29320).
T1 sequence (whole entry): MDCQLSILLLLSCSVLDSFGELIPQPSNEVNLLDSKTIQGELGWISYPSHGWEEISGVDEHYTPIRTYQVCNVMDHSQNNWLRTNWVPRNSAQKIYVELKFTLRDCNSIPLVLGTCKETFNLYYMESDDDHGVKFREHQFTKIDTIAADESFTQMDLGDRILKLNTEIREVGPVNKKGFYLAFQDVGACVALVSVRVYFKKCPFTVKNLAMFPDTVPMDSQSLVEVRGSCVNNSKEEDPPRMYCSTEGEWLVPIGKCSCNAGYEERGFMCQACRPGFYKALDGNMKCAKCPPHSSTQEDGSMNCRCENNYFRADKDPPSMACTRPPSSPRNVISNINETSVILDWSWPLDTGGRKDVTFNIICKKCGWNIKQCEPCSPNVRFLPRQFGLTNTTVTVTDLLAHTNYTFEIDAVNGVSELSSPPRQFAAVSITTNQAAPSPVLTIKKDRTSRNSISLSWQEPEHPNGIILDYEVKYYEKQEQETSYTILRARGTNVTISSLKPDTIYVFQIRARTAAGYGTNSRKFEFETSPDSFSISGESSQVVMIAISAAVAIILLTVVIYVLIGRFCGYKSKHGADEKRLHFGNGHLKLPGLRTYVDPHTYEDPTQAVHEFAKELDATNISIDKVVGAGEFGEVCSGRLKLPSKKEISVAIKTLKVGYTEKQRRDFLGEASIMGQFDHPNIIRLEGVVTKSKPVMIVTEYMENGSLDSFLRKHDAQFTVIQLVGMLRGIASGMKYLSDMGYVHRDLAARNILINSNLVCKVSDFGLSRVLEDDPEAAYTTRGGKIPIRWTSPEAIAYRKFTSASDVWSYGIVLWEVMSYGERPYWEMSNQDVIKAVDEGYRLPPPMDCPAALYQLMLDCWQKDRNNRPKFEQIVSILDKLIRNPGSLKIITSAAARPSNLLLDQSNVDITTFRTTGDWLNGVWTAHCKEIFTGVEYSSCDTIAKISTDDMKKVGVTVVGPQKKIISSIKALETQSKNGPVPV
Particulars: at 10 µM.

In test [2] the target is Ephrin type-A receptor 4 (Homo sapiens) (UniProt P54764). The note with it: at 1 µM.
Sequence of Ephrin type-A receptor 4 (Homo sapiens) (P54764 whole entry): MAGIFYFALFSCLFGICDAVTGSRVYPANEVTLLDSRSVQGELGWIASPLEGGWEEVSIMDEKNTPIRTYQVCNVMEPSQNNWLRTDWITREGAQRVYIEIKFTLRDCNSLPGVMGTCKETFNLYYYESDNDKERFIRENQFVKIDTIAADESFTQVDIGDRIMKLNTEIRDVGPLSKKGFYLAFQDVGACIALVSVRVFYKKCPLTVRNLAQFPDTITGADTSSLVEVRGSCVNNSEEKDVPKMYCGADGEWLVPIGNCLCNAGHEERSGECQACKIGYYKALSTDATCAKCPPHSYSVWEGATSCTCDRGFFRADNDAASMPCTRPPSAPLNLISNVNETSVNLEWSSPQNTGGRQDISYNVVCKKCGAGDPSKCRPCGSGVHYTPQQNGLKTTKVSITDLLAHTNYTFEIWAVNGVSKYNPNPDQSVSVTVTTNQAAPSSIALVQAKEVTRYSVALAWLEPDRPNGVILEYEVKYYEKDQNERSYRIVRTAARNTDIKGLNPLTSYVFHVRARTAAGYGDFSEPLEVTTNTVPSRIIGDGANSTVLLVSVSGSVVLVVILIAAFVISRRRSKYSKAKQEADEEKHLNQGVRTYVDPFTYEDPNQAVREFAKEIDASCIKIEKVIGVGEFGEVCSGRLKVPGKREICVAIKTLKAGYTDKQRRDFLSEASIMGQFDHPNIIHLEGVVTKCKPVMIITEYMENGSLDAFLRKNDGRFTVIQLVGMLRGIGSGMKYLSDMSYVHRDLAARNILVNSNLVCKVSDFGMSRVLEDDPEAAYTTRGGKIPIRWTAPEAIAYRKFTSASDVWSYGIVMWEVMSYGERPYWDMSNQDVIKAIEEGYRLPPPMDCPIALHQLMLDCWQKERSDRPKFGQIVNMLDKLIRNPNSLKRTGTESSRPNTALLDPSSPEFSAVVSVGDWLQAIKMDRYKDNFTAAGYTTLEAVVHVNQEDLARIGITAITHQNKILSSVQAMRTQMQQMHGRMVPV
The target is the same in test [3]. Particulars: at 10 µM.
In test [4] the target is Ephrin type-A receptor 5 (Homo sapiens) (UniProt P54756). The note with it: at 1 µM.
Sequence of Ephrin type-A receptor 5 (Homo sapiens) (P54756 whole entry): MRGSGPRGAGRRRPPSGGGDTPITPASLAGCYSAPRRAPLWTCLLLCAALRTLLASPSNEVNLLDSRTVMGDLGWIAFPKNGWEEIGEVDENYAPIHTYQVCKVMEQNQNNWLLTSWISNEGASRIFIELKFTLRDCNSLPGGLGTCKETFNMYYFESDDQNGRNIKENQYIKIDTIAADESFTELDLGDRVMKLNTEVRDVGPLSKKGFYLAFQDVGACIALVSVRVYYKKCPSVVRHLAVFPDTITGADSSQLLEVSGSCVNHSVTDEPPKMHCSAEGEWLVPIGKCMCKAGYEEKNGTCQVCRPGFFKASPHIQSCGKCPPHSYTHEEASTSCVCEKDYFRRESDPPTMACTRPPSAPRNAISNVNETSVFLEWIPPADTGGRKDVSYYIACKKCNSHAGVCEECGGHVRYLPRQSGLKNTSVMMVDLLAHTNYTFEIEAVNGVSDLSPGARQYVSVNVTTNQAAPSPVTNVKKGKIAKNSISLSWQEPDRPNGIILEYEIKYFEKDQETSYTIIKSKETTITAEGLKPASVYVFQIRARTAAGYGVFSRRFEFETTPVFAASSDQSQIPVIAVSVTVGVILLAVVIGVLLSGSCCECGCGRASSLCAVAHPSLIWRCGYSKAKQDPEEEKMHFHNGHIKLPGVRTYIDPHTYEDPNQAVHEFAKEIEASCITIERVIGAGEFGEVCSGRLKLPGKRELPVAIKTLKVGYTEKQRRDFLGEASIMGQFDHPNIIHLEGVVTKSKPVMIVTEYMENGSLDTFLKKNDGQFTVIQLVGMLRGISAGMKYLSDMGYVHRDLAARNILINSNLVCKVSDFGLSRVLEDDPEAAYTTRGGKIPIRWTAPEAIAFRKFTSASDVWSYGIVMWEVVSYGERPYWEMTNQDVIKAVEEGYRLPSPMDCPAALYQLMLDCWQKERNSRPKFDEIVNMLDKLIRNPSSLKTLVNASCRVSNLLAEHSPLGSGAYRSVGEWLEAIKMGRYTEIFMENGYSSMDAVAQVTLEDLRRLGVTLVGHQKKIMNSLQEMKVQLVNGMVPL
Test [5] has the same target. Particulars: at 10 µM.
Test [6] concerns the target Ephrin type-A receptor 7 (Homo sapiens) (UniProt Q15375). Particulars: at 1 µM.
Test [7] has the same target. The note with it: at 10 µM.
Test [8] concerns the target T2, Ephrin type-A receptor 8 (Homo sapiens) (UniProt P29322).
T2 sequence (whole entry): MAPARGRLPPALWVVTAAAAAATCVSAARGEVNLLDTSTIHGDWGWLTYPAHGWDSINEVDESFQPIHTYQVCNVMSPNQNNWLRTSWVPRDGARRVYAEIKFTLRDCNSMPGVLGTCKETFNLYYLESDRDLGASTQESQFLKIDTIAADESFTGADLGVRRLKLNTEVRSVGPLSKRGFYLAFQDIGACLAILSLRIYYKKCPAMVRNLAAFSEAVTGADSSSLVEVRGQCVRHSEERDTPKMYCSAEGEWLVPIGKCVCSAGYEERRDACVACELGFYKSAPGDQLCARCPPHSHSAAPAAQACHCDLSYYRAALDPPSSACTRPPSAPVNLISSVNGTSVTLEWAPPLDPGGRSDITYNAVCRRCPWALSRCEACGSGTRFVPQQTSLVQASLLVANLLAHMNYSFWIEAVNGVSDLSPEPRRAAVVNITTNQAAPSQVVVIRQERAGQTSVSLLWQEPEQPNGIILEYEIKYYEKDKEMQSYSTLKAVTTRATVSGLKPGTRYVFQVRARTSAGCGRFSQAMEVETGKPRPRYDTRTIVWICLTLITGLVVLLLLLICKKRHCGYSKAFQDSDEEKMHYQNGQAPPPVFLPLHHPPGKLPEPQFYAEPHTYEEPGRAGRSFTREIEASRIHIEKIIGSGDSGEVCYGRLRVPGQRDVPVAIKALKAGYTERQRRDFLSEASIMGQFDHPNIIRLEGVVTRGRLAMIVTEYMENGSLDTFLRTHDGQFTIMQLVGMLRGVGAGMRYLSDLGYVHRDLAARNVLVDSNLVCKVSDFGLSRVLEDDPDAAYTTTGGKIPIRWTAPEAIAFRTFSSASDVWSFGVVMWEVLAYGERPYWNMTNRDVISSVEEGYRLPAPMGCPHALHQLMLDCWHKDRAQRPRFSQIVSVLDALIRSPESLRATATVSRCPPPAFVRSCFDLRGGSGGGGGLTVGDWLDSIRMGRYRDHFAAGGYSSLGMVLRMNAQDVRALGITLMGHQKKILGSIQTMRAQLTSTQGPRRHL
The note with it: at 1 µM.

Test [9] concerns the target T2, Ephrin type-A receptor 8 (Homo sapiens). Particulars: at 10 µM.
In test [10] the target is T3, Ephrin type-B receptor 1 (Homo sapiens) (UniProt P54762).
T3 sequence (whole entry): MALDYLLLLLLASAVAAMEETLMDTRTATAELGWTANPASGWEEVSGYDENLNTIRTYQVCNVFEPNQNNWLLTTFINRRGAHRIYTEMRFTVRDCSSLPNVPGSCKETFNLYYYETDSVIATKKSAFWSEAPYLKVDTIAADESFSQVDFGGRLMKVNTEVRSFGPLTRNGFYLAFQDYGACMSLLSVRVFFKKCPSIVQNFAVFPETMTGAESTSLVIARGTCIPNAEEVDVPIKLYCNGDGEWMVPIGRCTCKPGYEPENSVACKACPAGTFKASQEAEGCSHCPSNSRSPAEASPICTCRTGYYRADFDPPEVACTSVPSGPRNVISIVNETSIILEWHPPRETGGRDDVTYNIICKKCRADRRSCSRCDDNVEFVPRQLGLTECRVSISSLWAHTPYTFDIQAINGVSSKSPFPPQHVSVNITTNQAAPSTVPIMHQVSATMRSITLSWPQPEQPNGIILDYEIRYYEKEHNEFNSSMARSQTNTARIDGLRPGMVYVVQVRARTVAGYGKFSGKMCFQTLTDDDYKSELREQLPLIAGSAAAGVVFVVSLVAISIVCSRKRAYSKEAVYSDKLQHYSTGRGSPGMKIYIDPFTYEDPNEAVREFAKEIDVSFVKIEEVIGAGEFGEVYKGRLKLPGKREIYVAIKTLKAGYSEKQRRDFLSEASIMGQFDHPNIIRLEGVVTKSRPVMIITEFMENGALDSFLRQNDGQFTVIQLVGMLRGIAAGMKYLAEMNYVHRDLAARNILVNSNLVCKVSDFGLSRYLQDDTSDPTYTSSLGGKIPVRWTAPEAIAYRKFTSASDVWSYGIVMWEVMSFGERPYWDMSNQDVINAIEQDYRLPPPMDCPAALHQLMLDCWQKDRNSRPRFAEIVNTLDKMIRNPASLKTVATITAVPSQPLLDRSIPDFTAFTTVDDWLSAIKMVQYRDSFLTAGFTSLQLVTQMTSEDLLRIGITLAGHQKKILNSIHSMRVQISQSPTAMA
The note with it: at 1 µM.

This passage reports residual activity results from ChEMBL document CHEMBL2218924, “A broad activity screen in support of a chemogenomic map for kinase signalling research and drug discovery” (Biochem J, 2013).

As a reminder, the residual activity is what remains of the control signal, in per cent. Read a low residual activity as a large loss of activity.

Sequence of Ephrin type-A receptor 7 (Homo sapiens) (Q15375 28-998 limits assumed): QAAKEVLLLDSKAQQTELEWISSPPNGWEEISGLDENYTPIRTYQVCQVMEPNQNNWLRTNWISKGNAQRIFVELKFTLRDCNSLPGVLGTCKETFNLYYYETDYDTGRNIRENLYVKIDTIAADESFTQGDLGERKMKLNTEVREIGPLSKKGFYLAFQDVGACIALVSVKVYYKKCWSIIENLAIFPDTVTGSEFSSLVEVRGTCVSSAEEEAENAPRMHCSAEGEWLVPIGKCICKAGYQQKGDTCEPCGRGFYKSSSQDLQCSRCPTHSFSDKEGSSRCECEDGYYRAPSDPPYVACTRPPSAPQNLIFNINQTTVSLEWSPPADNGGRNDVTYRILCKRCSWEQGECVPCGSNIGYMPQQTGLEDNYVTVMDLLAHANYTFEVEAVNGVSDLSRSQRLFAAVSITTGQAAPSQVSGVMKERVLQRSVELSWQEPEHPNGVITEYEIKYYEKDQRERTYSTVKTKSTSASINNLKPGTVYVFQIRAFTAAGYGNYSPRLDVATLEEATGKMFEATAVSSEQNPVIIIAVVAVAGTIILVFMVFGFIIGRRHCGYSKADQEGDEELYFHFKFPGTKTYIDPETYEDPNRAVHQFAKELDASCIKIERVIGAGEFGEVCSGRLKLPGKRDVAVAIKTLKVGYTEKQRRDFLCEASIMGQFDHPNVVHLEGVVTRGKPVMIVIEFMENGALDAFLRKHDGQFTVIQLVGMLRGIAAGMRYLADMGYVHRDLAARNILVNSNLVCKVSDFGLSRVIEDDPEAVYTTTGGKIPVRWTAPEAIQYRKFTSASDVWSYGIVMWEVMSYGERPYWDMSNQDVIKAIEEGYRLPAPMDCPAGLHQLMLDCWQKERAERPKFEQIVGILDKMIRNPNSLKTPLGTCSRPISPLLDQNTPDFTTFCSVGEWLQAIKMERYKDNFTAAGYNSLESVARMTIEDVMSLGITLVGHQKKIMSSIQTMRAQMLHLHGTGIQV

For `O=Nc1c(-c2c(O)[nH]c3ccccc23)[nH]c2ccccc12`, the residual activity amounted to 9% in test [1]; 96% in [2]; 83% in test [3]; 59% in test [4]; 9% in test [5]; 70% in test [6]. The residual activity in test [7] is 15%; in test [8], 84%; in test [9], 43%; in test [10] it was 59%.
